The panel holds about 79,000 compounds, 15% with a hit somewhere; the sample as a whole holds those more often. A number with no mark means an inactive call. Calls of active or inactive are those of the source. Cut-off read from the data, not from the text of the source: active = growth inhibition above about 70%; inactive = the rest.
Assay: NCI Yeast Anticancer Drug Screen. Data for the sgs1 mgt1 strain (AID 161);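 note: 0% = growth of cultures given vehicle only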
Conditions: S. cerevisiae sgs1 mgt1 strain, at 50.0 µM (retest, dose inferred, filed as 5.0), active compounds read high
Summary of the method: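 Test agents were incubated with a DNA-repair-mutant yeast strain. Growth was then read and compared against vehicle-treated controls.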

| Structure (SMILES) | growth inhibition |
| --- | --- |
| Clc1ccc(OCC(Cn2ccnc2)c2ccc(Cl)cc2)cc1 (stereo not drawn) | 97% (active) |
| CC(C)C(CC(C)(C)C)OC(=O)Nc1cccc2ccccc12 (stereo not drawn) | 97% (active) |
| CC(=O)OC[C@@]1(C)[C@@H]2CC[C@]3(C)[C@H](C(=O)C=C4[C@@H]5CC(C)(C)CC[C@]5(C(=O)O)CC[C@]43C)[C@@]2(C)CC[C@@H]1OC(C)=O | 88% (active) |
| CCOC(=O)C[n+]1c(C)sc2ccccc21 | 54% |
| O=[N+]([O-])c1ccc(/C=N/O)s1 | 99% (active) |
| C=C(C)COc1ccccc1C(OCC)OCC | 28% |
| CCCCCCCCCCCCCC1OC(=O)C(C)=C1C(=O)O (stereo not drawn) | 60% |
| CC(C)C(Sc1nc(-c2ccccc2)c(-c2ccccc2)[nH]1)c1n[nH]c(=S)n1-c1ccccc1 (stereo not drawn) | 98% (active) |
| Cc1ccc(-c2c(C#N)c(S)n(NS(=O)(=O)c3ccccc3)c(=O)c2C#N)cc1 | 94% (active) |
| O=C(c1ccccc1)c1ccc2c(c1Cl)C(=O)c1ccccc1C2=O | 0% |
| COc1cccc(C2c3cc4c(cc3OC(O)C2C)OCO4)c1O (stereo not drawn) | 24% |
| CCC[N+]1=C(/C=C/c2ccc3cccnc3c2O)C(C)(C)c2ccccc21 | 98% (active) |
| O=C(/C=C/c1ccccc1Cl)c1ccc(F)cc1 | -4% |
| CCN(CC)C(=S)N=Nc1c(O)[nH]c2ccccc12 | 99% (active) |
| C[CH2][Sn]([CH2]C)([O]C(=O)c1ccccc1OC)[O][Sn]([CH2]C)([CH2]C)[O]C(=O)c1ccccc1OC | 83% (active) |
| CCCCCCCCCCCCCCCC[N+](C)(C)C(C)c1ccc(OC)cc1 (stereo not drawn) | 99% (active) |
| S=C(NCCc1ccccc1)N/N=C/c1ccc(Cl)cc1 | 61% |
| Cc1cc(Nc2ccc(O)c(CN3CCN(Cc4cc(Nc5cc(C)nc(N)n5)ccc4O)CC3)c2)nc(N)n1 | 96% (active) |
| CC1C[N+](C)(C)C(C)C(=O)C1(c1ccccc1)c1ccccc1 (stereo not drawn) | 3% |
| O=C1C(Cl)=C(Cl)C(=O)C2CC=CCC12 (stereo not drawn) | 99% (active) |

| Structure (SMILES) | growth inhibition |
| --- | --- |
| C/C(=N/O)c1ccc2c(c1)C(C)c1ccccc1-2 (stereo not drawn) | -65% |
| c1ccc(N/N=C2/CCCC3/C(=N\Nc4ccccc4)CCCC23)cc1 (stereo not drawn) | 99% (active) |
| CCCC(C)C/C(C)=C\C(C)(C)C1CC(=O)N(CC)C1=O (stereo not drawn) | 54% |
| COC(C(=O)C1=C2Oc3c4c(cc(O)c3C(=O)C2C2=C(CCCC2)C1=O)OC(C)(C)C=C4)C(C)CCC=C(C)C (stereo not drawn) | 90% (active) |
| Cc1cc(Br)c(NC(=O)CBr)cc1C | 97% (active) |
| Cc1ccc(S(=O)(=O)OCCCCOS(=O)(=O)c2ccc(C)cc2)cc1 | 4% |
| Cc1ccc([N+](=O)[O-])c2c(NCCCN(C)C)c3ccccc3nc12 | 98% (active) |
| CCOC(=O)c1c(N2CCCC2)nsc1Nc1ccc(F)cc1 | 90% (active) |
| CC(=O)[C@H]1CC[C@H]2[C@@H]3CC[C@H]4C[C@@H](N5CCOCC5)CC[C@]4(C)[C@H]3CC[C@]12C | 87% (active) |
| CC(C)CCCC(C)C1CCC2C3CCC4=CC(O)CCC4(C)C3CCC12C (stereo not drawn) | 92% (active) |
| Nc1ccccc1SC(/C=C/NNC1=NC(c2ccccc2)C(c2ccccc2)=NN1)c1ccccc1 (stereo not drawn) | 19% |
| CCOC(=O)C1=C(c2ccccc2)OC(N)=C(C#N)C1c1ccc(C)cc1 (stereo not drawn) | 64% |
| COC1CC(OC(=O)c2ccccc2)C2OC(c3ccccc3)OCC2O1 (stereo not drawn) | 44% |
| O=C(/N=C1\N=Nc2nc(C(C(=O)c3cccs3)c3nc4n(c3O)/C(=N/C(=O)Nc3ccc(Cl)cc3)N=N4)c(O)n21)Nc1ccc(Cl)cc1 (stereo not drawn) | 7% |
| C=CCNC(=S)N/N=C(\CCC)c1ccccn1 | 96% (active) |
| O=C(c1cc2c(C(F)(F)F)onc2c2ccccc12)C(F)(F)F | -2% |
| O=C1C=CC(=O)C2C1Cc1ccccc1C2c1ccccc1 (stereo not drawn) | 98% (active) |
| CC1SC2(C(=O)Nc3ccc([N+](=O)[O-])cc32)N(c2ccc(Cl)cc2)C1=O (stereo not drawn) | 98% (active) |
| CC(=O)OCCn1c2nc(=O)[nH]c(=O)c-2nc2cc(C)c(C)cc21 | 81% (active) |

Same assay, conditions: S. cerevisiae sgs1 mgt1 strain, at 50.0 µM, active compounds read high

| Structure (SMILES) | growth inhibition |
| --- | --- |
| Clc1ccc(OCC(Cn2ccnc2)c2ccc(Cl)cc2)cc1 (stereo not drawn) | 99.8% (active) |
| CC(C)C(CC(C)(C)C)OC(=O)Nc1cccc2ccccc12 (stereo not drawn) | 61.8% |
| CC(=O)OC[C@@]1(C)[C@@H]2CC[C@]3(C)[C@H](C(=O)C=C4[C@@H]5CC(C)(C)CC[C@]5(C(=O)O)CC[C@]43C)[C@@]2(C)CC[C@@H]1OC(C)=O | 92.8% (active) |
| CCOC(=O)C[n+]1c(C)sc2ccccc21 | 37.6% |
| O=[N+]([O-])c1ccc(/C=N/O)s1 | 97.7% (active) |
| C=C(C)COc1ccccc1C(OCC)OCC | 29.1% |
| CCCCCCCCCCCCCC1OC(=O)C(C)=C1C(=O)O (stereo not drawn) | 47.5% |
| CC(C)C(Sc1nc(-c2ccccc2)c(-c2ccccc2)[nH]1)c1n[nH]c(=S)n1-c1ccccc1 (stereo not drawn) | 96.8% (active) |
| Cc1ccc(-c2c(C#N)c(S)n(NS(=O)(=O)c3ccccc3)c(=O)c2C#N)cc1 | 83.8% (active) |
| O=C(c1ccccc1)c1ccc2c(c1Cl)C(=O)c1ccccc1C2=O | 63.8% |
| COc1cccc(C2c3cc4c(cc3OC(O)C2C)OCO4)c1O (stereo not drawn) | -6.55% |
| CCC[N+]1=C(/C=C/c2ccc3cccnc3c2O)C(C)(C)c2ccccc21 | 54% |
| O=C(/C=C/c1ccccc1Cl)c1ccc(F)cc1 | 53.8% |
| CCN(CC)C(=S)N=Nc1c(O)[nH]c2ccccc12 | 89.3% (active) |
| C[CH2][Sn]([CH2]C)([O]C(=O)c1ccccc1OC)[O][Sn]([CH2]C)([CH2]C)[O]C(=O)c1ccccc1OC | 42.2% |
| CCCCCCCCCCCCCCCC[N+](C)(C)C(C)c1ccc(OC)cc1 (stereo not drawn) | 90% (active) |
| S=C(NCCc1ccccc1)N/N=C/c1ccc(Cl)cc1 | 83.5% (active) |
| Cc1cc(Nc2ccc(O)c(CN3CCN(Cc4cc(Nc5cc(C)nc(N)n5)ccc4O)CC3)c2)nc(N)n1 | 97.5% (active) |
| CC1C[N+](C)(C)C(C)C(=O)C1(c1ccccc1)c1ccccc1 (stereo not drawn) | -10.3% |
| O=C1C(Cl)=C(Cl)C(=O)C2CC=CCC12 (stereo not drawn) | 99.6% (active) |

| Structure (SMILES) | growth inhibition |
| --- | --- |
| C/C(=N/O)c1ccc2c(c1)C(C)c1ccccc1-2 (stereo not drawn) | 34.5% |
| c1ccc(N/N=C2/CCCC3/C(=N\Nc4ccccc4)CCCC23)cc1 (stereo not drawn) | 63.2% |
| CCCC(C)C/C(C)=C\C(C)(C)C1CC(=O)N(CC)C1=O (stereo not drawn) | 72.7% (active) |
| COC(C(=O)C1=C2Oc3c4c(cc(O)c3C(=O)C2C2=C(CCCC2)C1=O)OC(C)(C)C=C4)C(C)CCC=C(C)C (stereo not drawn) | 78.5% (active) |
| Cc1cc(Br)c(NC(=O)CBr)cc1C | 72% (active) |
| Cc1ccc(S(=O)(=O)OCCCCOS(=O)(=O)c2ccc(C)cc2)cc1 | 15.7% |
| Cc1ccc([N+](=O)[O-])c2c(NCCCN(C)C)c3ccccc3nc12 | 97.2% (active) |
| CCOC(=O)c1c(N2CCCC2)nsc1Nc1ccc(F)cc1 | 92% (active) |
| CC(=O)[C@H]1CC[C@H]2[C@@H]3CC[C@H]4C[C@@H](N5CCOCC5)CC[C@]4(C)[C@H]3CC[C@]12C | 83.5% (active) |
| CC(C)CCCC(C)C1CCC2C3CCC4=CC(O)CCC4(C)C3CCC12C (stereo not drawn) | 93% (active) |
| Nc1ccccc1SC(/C=C/NNC1=NC(c2ccccc2)C(c2ccccc2)=NN1)c1ccccc1 (stereo not drawn) | 91.5% (active) |
| CCOC(=O)C1=C(c2ccccc2)OC(N)=C(C#N)C1c1ccc(C)cc1 (stereo not drawn) | 92.5% (active) |
| COC1CC(OC(=O)c2ccccc2)C2OC(c3ccccc3)OCC2O1 (stereo not drawn) | 63.3% |
| O=C(/N=C1\N=Nc2nc(C(C(=O)c3cccs3)c3nc4n(c3O)/C(=N/C(=O)Nc3ccc(Cl)cc3)N=N4)c(O)n21)Nc1ccc(Cl)cc1 (stereo not drawn) | 66.2% |
| C=CCNC(=S)N/N=C(\CCC)c1ccccn1 | 99.6% (active) |
| O=C(c1cc2c(C(F)(F)F)onc2c2ccccc12)C(F)(F)F | 50.6% |
| O=C1C=CC(=O)C2C1Cc1ccccc1C2c1ccccc1 (stereo not drawn) | 99% (active) |
| CC1SC2(C(=O)Nc3ccc([N+](=O)[O-])cc32)N(c2ccc(Cl)cc2)C1=O (stereo not drawn) | 79.2% (active) |
| CC(=O)OCCn1c2nc(=O)[nH]c(=O)c-2nc2cc(C)c(C)cc21 | 35% |
